In PubChem BioAssay (Tox21):
Unmarked numbers belong to inactive results. Records with an inconclusive call do not appear. Where a call stands in place of a potency, no number is given. Active and inactive are the calls of the source. Unless noted, the call rests on the fitted dose curve.

Columns and labels:
[1] = Nuclear factor erythroid 2-related factor 2/antioxidant responsive element (Nrf2/ARE) small molecule agonists: qHTS cell viability counter screen in human keratinocytes (AID 1919968; active means well fitted curve in the direction sought with a large enough effect in the repeat runs; an effect the other way counts as inactive or inconclusive; further: nearly all actives have a fitted effect of over 55% in size)
Outline: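 Stably transfected HaCaT (KeratinoSens), 1,500/well. Test agents in DMSO were applied for 23 h, 37 C/5% CO2. CellTiter-Fluor was incubated 1 h before the fluorescence read.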

[2] = Nuclear factor erythroid 2-related factor 2/antioxidant responsive element (Nrf2/ARE) small molecule agonists: luciferase reporter gene qHTS assay in human keratinocytes (AID 1919969); further: nearly all actives have a fitted effect of over 35% in size
[3] = target: Gonadotropin-releasing hormone receptor (Homo sapiens) (UniProt P30968); test: Human gonadotropin-releasing hormone receptor (GnRHR) small molecule agonists, calcium flux assay in GnRHR-HEK293 cells (AID 1920063); further: nearly all actives have a fitted effect of over 35% in size
Outline: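 Stable human GnRHR HEK293 line. 18 h plating, then calcium dye for 1 h at 37 C. Agonist-mode compound addition from DMSO stocks; fluorescence monitored 3 min.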

[4] = target: KiSS-1 receptor (Homo sapiens) (UniProt Q969F8); test: Human kisspeptin (KISS1R) small molecule agonists, calcium flux assay in KISS1R-HEK293 cells (AID 1920064; active means well fitted curve in the direction sought with a large enough effect in the repeat runs; an effect the other way counts as inactive or inconclusive)
Outline: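 After overnight (18 h) culture at 37 C/5% CO2, human KISS1R-HEK293 cells received calcium dye for 1 h, then test compound; emission at 540 nm (excitation 480 nm) was tracked for 3 min.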

[5] = G protein-coupled receptor (GPCR) small molecule agonists, calcium flux assay: HEK293 wild type cell line counter screen (AID 1920065)
Outline: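 Following 18 h incubation at 37 C/5% CO2, plates got calcium dye for 1 h; compounds, ATP or DMSO were then pinned in and fluorescence followed kinetically (480/540 nm).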

[6] = p53 small molecule agonists, cell-based qHTS assay with human liver microsomes (AID 1963577)
Outline: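 p53RE-bla cells, 4,000/well, compound added after 5 h, with human liver microsomes 0.5 mg/mL and NADPH 0.5 mg/mL final; 16 h at 37 C, then LiveBLAzer 2 h RT, fluorescence.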

[7] = p53 small molecule agonists, cell-based qHTS assay with rat liver microsomes (AID 1963578)
Outline: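 p53RE-bla cells, 4,000/well, pre-incubated 5 h, then given compounds plus rat liver microsomes (0.5 mg/mL final) and NADPH (0.5 mg/mL final). Incubation 16 h at 37 C; beta-lactamase reporter read by LiveBLAzer fluorescence after 2 h at room temperature.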

[8] = p53 small molecule agonists, cell-based qHTS assay with human liver microsomes: qHTS cell viability counter screen (AID 1963579); further: nearly all actives have a fitted effect of over 45% in size
Outline: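 p53RE-bla cells, 4,000/well, dosed 5 hours after plating, with human liver microsomes (0.5 mg/mL final) plus NADPH (0.5 mg/mL final), 16 hours at 37 C. Viability read as CellTiter-Glo luminescence after 30 min at room temperature.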

[9] = p53 small molecule agonists, cell-based qHTS assay with rat liver microsomes: qHTS cell viability counter screen (AID 1963580); further: nearly all actives have a fitted effect of over 45% in size
Outline: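 Rat liver microsome (0.5 mg/mL final) and NADPH (0.5 mg/mL final) co-incubation with compounds for 16 h at 37 C on HCT-116 p53RE-bla cells; cytotoxicity taken from intracellular ATP luminescence.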

[10] = p53 small molecule agonists, cell-based qHTS assay: qHTS cell viability counter screen (AID 1963581); further: nearly all actives have a fitted effect of over 45% in size
Outline: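 qHTS counter screen: 16 h compound exposure at 37 C of p53RE-bla HCT-116 cells (4,000 per well, seeded 5 h prior), cell viability by ATP luminescence.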

[11] = p53 small molecule agonists, cell-based qHTS assay (AID 1963582; active means well fitted activation curve with a large enough effect in the signal ratio in the repeat runs, not every such curve was filed as active; the % refers to the signal ratio)
Outline: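 Measured: fluorescence from cleaved LiveBLAzer substrate. System: p53RE-bla cells, 16 h compound treatment at 37 C, 2 h substrate step at room temperature.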

[12] = target: 5-hydroxytryptamine receptor 2A (Homo sapiens) (UniProt P28223); test: 5-hydroxytryptamine receptor 2A (HTR2A) small molecule antagonists, cell-based qHTS assay (AID 1963586); further: nearly all actives have a fitted effect of over 45% in size; further: potency means the concentration at half of the fitted maximal effect
Outline: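 CHO cells stably expressing human HTR2A were plated for 18 h at 37 C, then loaded with calcium dye for 1 h. Compounds were preincubated 5 min at room temperature before DOI (4 nM solution) was added. Kinetic fluorescence was read for 3 min.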

[13] = target: 5-hydroxytryptamine receptor 2A (Homo sapiens) (UniProt P28223); test: 5-hydroxytryptamine receptor 2A (HTR2A) small molecule agonists, cell-based qHTS assay (AID 1963587); further: nearly all actives have a fitted effect of over 30% in size; further: potency means the concentration at half of the fitted maximal effect
Outline: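 Kinetic calcium-flux fluorescence (2 min, 1 sec intervals) after compound addition in agonist mode. HTR2A-CHO cells were cultured 18 h, then dye-loaded 1 h at 37 C.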

[14] = target: Muscarinic acetylcholine receptor M1 (Homo sapiens) (UniProt P11229); test: Cholinergic receptor muscarinic 1 (CHRM1) small molecule antagonists, cell-based qHTS assay (AID 1963588); further: nearly all actives have a fitted effect of over 40% in size; further: potency means the concentration at half of the fitted maximal effect
Outline: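 Compounds were tested at 15 concentrations in three independent runs. Dye-loaded CHRM1-CHO cells were exposed 5 min at room temperature before stimulation by acetylcholine added at 50nM. Intracellular calcium was read kinetically on FDSS for 3 min.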

[15] = target: Muscarinic acetylcholine receptor M1 (Homo sapiens) (UniProt P11229); test: Cholinergic receptor muscarinic 1 (CHRM1) small molecule agonists, cell-based qHTS assay (AID 1963589); further: nearly all actives have a fitted effect of over 35% in size
Outline: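 Kinetic fluorescence (1 s intervals) of calcium-sensitive dye in human M1 CHO cells after compound addition; cells pre-incubated 18 h at 37 C/5% CO2 and dye-loaded 1 h.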

[16] = cAMP Responsive Elements (CRE) small molecule agonists, cell-based qHTS assay (AID 1963590)
Outline: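 Test agents in DMSO were incubated 3 h at 37 C/5% CO2 with CRE-bla HEK 293T cells seeded 18 h earlier; LiveBLAzer B/G FRET substrate was added and read after 2 h at room temperature.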

[17] = cAMP Responsive Elements (CRE) small molecule antagonists, cell-based qHTS assay (AID 1963591; active means well fitted inhibition curve with a large enough effect in the signal ratio in the repeat runs, not every such curve was filed as active; the % refers to the signal ratio)
Outline: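 Reporter line CRE-bla HEK 293T in dialyzed-FBS DMEM; cells preincubated 18 h, treated 3 h with compound plus NKH477 (0.25 uM final); LiveBLAzer FRET, 2 h RT.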

[18] = target: Beta-2 adrenergic receptor (Homo sapiens) (UniProt P07550); test: Adrenergic beta2 receptor (ADRB2) small molecule antagonists, cell-based qHTS assay (AID 1963592); further: series mostly up to about 92 µM; nearly all actives have a fitted effect of over 50% in size
Outline: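 Assay format: CHO-ADRB2 cells, 18-20hr seeding at 37C/5% CO2, then compound plus 1nM isoproterenol agonist mix for 0.5hr RT. Homogeneous time-resolved fluorescence cAMP detection after 1hr, expressed as 665/615 nm ratio.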

[19] = target: Beta-2 adrenergic receptor (Homo sapiens) (UniProt P07550); test: Adrenergic beta2 receptor (ADRB2) small molecule agonists, cell-based qHTS assay (AID 1963593);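 further: CHO cells stably overexpressing human ADRB2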
Outline: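 CHO cells stably over-expressing ADRB2 were plated overnight at 37C, then dosed with compounds plus a stimulation mix containing 100uM IBMX and 25uM Ro-20-1724 for 0.5hr at room temperature. cAMP was measured by HTRF competition, 1hr.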

[20] = target: D(2) dopamine receptor (Homo sapiens) (UniProt P14416); test: Dopamine D2 receptor (DRD2) small molecule agonists, cell-based qHTS assay (AID 1963594); further: nearly all actives have a fitted effect of over 35% in size
Outline: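 cAMP accumulation in DRD2-HEK293 cells measured by HTRF after 1 h detection; compounds added 10 min before NKH477 (200nM […]) forskolin-analogue stimulation, 30 min at room temperature, with Ro20-1724 present at 0.1 mM final.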

Gonadotropin-releasing hormone receptor (Homo sapiens), sequence (P30968 whole entry, looked up): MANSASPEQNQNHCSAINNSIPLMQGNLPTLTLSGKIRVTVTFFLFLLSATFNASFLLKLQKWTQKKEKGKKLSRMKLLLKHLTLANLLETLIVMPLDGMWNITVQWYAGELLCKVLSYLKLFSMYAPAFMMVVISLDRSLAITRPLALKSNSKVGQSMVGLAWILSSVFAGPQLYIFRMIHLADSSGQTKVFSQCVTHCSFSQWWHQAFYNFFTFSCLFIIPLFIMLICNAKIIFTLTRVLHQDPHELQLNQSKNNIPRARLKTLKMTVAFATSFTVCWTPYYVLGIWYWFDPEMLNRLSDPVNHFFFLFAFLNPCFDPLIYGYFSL
Beta-2 adrenergic receptor (Homo sapiens), sequence (P07550 whole entry, looked up): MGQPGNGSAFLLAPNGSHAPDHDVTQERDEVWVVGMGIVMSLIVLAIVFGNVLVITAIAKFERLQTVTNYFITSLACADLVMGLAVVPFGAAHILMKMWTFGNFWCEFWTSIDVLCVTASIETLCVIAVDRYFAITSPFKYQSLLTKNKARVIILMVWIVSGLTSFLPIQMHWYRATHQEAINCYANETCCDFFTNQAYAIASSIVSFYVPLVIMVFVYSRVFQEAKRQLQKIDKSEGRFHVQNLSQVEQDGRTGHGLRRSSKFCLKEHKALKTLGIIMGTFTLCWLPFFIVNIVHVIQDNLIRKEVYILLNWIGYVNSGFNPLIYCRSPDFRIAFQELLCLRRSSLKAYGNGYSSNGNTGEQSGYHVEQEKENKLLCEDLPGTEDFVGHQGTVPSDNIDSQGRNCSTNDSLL
Muscarinic acetylcholine receptor M1 (Homo sapiens), sequence (P11229 whole entry, looked up): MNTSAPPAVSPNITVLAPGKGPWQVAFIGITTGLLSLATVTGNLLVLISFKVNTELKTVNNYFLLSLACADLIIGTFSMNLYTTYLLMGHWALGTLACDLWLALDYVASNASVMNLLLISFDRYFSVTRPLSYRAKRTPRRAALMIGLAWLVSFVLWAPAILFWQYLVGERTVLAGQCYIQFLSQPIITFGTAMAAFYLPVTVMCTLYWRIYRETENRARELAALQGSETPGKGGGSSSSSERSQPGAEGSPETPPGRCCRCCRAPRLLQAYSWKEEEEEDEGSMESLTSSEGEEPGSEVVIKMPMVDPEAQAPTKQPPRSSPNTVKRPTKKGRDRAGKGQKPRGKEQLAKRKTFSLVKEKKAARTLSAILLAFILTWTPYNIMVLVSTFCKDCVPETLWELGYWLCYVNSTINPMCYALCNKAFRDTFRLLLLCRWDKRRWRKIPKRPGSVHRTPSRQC
5-hydroxytryptamine receptor 2A (Homo sapiens), sequence (P28223 whole entry, looked up): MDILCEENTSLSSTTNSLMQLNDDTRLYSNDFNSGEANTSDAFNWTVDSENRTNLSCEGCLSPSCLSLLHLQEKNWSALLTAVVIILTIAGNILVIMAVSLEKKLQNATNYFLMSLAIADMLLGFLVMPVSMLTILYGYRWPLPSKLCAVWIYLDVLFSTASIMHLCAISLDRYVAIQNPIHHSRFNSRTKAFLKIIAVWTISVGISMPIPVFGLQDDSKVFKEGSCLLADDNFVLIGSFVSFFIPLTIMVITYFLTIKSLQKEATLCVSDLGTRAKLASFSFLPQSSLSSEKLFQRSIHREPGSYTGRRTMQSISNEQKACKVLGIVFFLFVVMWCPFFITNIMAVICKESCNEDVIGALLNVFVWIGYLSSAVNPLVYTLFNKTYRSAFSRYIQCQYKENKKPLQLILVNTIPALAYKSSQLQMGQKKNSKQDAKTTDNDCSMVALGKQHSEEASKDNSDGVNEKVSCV
D(2) dopamine receptor (Homo sapiens), sequence (P14416 whole entry, looked up): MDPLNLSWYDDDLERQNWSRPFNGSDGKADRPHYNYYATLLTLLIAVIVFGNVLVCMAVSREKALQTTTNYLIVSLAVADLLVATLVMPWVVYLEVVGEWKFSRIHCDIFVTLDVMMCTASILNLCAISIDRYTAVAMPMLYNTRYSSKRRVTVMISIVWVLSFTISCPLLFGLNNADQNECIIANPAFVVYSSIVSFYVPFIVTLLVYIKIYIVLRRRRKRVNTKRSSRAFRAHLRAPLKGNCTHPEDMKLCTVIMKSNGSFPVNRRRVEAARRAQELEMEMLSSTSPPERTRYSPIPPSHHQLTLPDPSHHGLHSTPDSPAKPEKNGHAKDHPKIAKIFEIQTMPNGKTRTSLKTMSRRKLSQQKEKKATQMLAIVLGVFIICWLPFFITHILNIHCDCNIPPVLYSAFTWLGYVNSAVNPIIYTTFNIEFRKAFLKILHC
KiSS-1 receptor (Homo sapiens), sequence (Q969F8 whole entry, looked up): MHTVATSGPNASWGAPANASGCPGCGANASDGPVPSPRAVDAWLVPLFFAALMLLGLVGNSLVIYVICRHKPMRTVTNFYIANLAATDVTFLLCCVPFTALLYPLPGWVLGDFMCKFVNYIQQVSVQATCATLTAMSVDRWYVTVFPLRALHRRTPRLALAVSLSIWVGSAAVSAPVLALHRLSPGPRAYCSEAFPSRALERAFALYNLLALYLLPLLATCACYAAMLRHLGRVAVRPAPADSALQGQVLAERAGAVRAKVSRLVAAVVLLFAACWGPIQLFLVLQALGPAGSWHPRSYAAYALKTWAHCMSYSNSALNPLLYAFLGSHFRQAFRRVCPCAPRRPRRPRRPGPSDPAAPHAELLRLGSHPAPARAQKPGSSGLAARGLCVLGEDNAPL

Row | Structure (SMILES) | Potency [1] | Potency [2] | Potency [3] | Potency [4] | Potency [5] | Potency [6] | Potency [7] | Potency [8] | Potency [9] | Potency [10] | Potency [11] | Potency [12] | Potency [13] | Potency [14] | Potency [15] | Potency [16] | Potency [17] | Potency [18] | Potency [19] | Potency [20]
1 | O=C1C(O)=C(O)C(=O)C(O)=C1O | inactive | inactive | inactive | inactive | inactive | inactive | inactive | inactive | inactive | inactive | inactive | inactive | 47.7 nM (active) | inactive | inactive | inactive | inactive | inactive | inactive | inactive
2 | CCN1CCCC(OC(=O)C(c2ccccc2)c2ccccc2)C1 (configuration not stated) | inactive | inactive | inactive | inactive | inactive | inactive | inactive | inactive | inactive | inactive | inactive | 163 nM (active) | 75.6 nM (active) | 4100 nM (active) | inactive | inactive | inactive | inactive | inactive | 
3 | CC1(C)CO[C@@H](CC(=O)O)CN1 | inactive | inactive | inactive | inactive | inactive | inactive | inactive | inactive | inactive | inactive | inactive | inactive | inactive | inactive | inactive | inactive | inactive | inactive | inactive | inactive
4 | CCN(CC)C(=O)C1CN2CCc3cc(OC)c(OC)cc3C2CC1OC(C)=O (configuration not stated) | inactive | inactive | inactive | inactive | inactive | inactive | inactive | inactive | inactive | inactive | inactive | inactive | inactive | inactive | inactive | inactive | inactive | inactive | inactive | inactive
5 | O=C(O)/C=C/c1ccc(Cn2ccnc2)cc1 | inactive | inactive | inactive | inactive | inactive | inactive | inactive | inactive | inactive | inactive | inactive | inactive | inactive | inactive | inactive | inactive | inactive | inactive | inactive | inactive
6 | CCOC(OCC)C(=O)c1ccccc1 | inactive | inactive | inactive | inactive | inactive | inactive | inactive | inactive | inactive | inactive | inactive | inactive | inactive | inactive | inactive | inactive | inactive | inactive | inactive | inactive
7 | CCCc1ccc(O)cc1 | inactive | inactive | inactive | inactive | inactive | inactive | inactive | inactive | inactive | inactive | inactive | inactive | inactive | inactive | inactive | inactive | inactive | inactive | inactive | inactive
8 | CC(=N\O)/C(C)=N/O | inactive | inactive | inactive | inactive | inactive | inactive | inactive | inactive | inactive | inactive | inactive | inactive | inactive | inactive | inactive | inactive | inactive | inactive | inactive | inactive
9 | FC(F)(F)c1ccccc1Cl | inactive | inactive | inactive | inactive | inactive | inactive | inactive | inactive | inactive | inactive | inactive | inactive | inactive | inactive | inactive | inactive | inactive | inactive | inactive | inactive
10 | COC(OC)C(C)c1ccccc1 (configuration not stated) | inactive | inactive | inactive | inactive | inactive | inactive | inactive | inactive | inactive | inactive | inactive | inactive | inactive | inactive | inactive | inactive | inactive | inactive |  | 
11 | C=CC(C)(O)CC/C=C(\C)CC (configuration not stated) | inactive | inactive | inactive | inactive | inactive | inactive | inactive | inactive | inactive | inactive | inactive | inactive | inactive | inactive | inactive | inactive | inactive | inactive | inactive | inactive
12 | CC(C)(C)NCCO | inactive | inactive | inactive | inactive | inactive | inactive | inactive | inactive | inactive | inactive | inactive | inactive | inactive | inactive | inactive | inactive | inactive | inactive | inactive | inactive
13 | C1C[C@@H]2[C@H]3CC[C@H](C3)[C@@H]2C1 | inactive | inactive | inactive | inactive | inactive | inactive | inactive | inactive | inactive | inactive | inactive | inactive | inactive | inactive | inactive | inactive | inactive | inactive | inactive | inactive
14 | CCC(C)(Oc1ccc(C2(c3ccc(OC(C)(CC)C(=O)O)cc3)CCCCC2)cc1)C(=O)O (configuration not stated) | inactive | inactive | inactive | inactive | inactive | inactive | inactive | inactive | inactive | inactive | inactive | inactive | inactive | inactive | inactive | inactive | inactive | inactive | inactive | inactive
